Where “and” joins values, the source holds several entries; their conditions need not be identical. Identical values can stand only once. In all, about 5,500 compounds went through this assay and about 2,000 (36%) were called active. Inconclusive results (about 18%) are left out. Cut-off read from the data, not from the text of the source: active = normalized growth mostly below about 0.91 (no sharp cut-off); inconclusive = no clear call, values can overlap the other calls; inactive = mostly above about 0.92. This is one part of the list.
Experiment: chemical genetic growth profiling, strain panel (AID 1159580);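 note: tested at 20 µM; growth read once vehicle control cultures reached saturation at 30 °C; 1 = growth at the plate median or of vehicle wells; lower values mean less growth of the strain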
Details: S. cerevisiae deletion strains, growth OD
[1] = locus YAL013W, strain DEP1, active compounds read low
[2] = locus YBR229C, strain ROT2, active compounds read low
[3] = locus YDL101C, strain DUN1, active compounds read low
[4] = locus YDL134C, strain PPH21, active compounds read low
[5] = locus YDR150W, strain NUM1, active compounds read low
[6] = locus YEL061C, strain CIN8, active compounds read low
[7] = locus YGR052W, strain FMP48, active compounds read low
[8] = locus YGR078C, strain PAC10, active compounds read low
[9] = locus YHR030C, strain SLT2, active compounds read low
[10] = locus YHR079C, strain IRE1, active compounds read low
[11] = locus YHR082C, strain KSP1, active compounds read low
[12] = locus YHR087W, strain rtc3, active compounds read low
[13] = locus YJL095W, strain BCK1, active compounds read low
[14] = locus YJR043C, strain POL32, active compounds read low
[15] = locus YJR066W, strain TOR1, active compounds read low
[16] = locus YJR075W, strain HOC1, active compounds read low
[17] = locus YKL203C, strain TOR2, active compounds read low
[18] = locus YLR039C, strain RIC1, active compounds read low
[19] = locus YLR058C, strain SHM2 (second series), active compounds read low
[20] = locus YLR085C, strain ARP6, active compounds read low
[21] = locus YLR113W, strain HOG1, active compounds read low
[22] = locus YLR262C, strain YPT6, active compounds read low
[23] = locus YML094W, strain GIM5, active compounds read low
[24] = locus YMR219W, strain ESC1, active compounds read low
[25] = locus YNL128W, strain TEP1, active compounds read low
[26] = locus YNL153C, strain GIM3, active compounds read low
[27] = locus YNL183C, strain NPR1, active compounds read low
[28] = locus YNL207W, strain RIO2, active compounds read low
[29] = locus YNL298W, strain CLA4 (second series), active compounds read low
[30] = locus YNL322C, strain KRE1, active compounds read low
[31] = locus YNR030W, strain Alg12, active compounds read low
[32] = locus YOR119C, strain RIO1, active compounds read low
[33] = locus YOR231W, strain MKK1, active compounds read low
[34] = locus YPL055C, strain LGE1, active compounds read low
[35] = locus YPL241C, strain CIN2, active compounds read low
[36] = locus YPL256C, strain CLN2, active compounds read low
[37] = locus YPR135W, strain CTF4, active compounds read low

Measured: normalized growth

Cc1cc(Oc2c([N+](=O)[O-])cc(C(F)(F)F)cc2[N+](=O)[O-])c2c(Cl)ccc(C)c2n1
inactive: locus YCL061C, strain MRC1, active compounds read low 0.948 | [3] 0.987 | [5] 0.851 | [19] 0.951 | [21] 0.655 | [25] 0.957 | [26] 0.976 | [30] 0.948
active: [1] 0.667 | [2] 0.883 | [4] 0.887 | [6] 0.788 | [7] 0.173 | [8] 0.913 | [9] 0.271 and 0.16 | [10] 0.231 | [11] 0.27 | [12] 0.834 | [13] 0.363 | [14] 0.905 | [15] 0.29 | [16] 0.89 | locus YKL171W, strain NNK1, active compounds read low 0.534 | locus YKL190W, strain CNB1, active compounds read low 0.458 | [17] 0.459 | [18] 0.498 | [20] 0.372 | [22] 0.547 | [23] 0.805 | [24] 0.905 | [27] 0.143 | [28] 0.546 | [29] 0.668 | [31] 0.623 | [32] 0.479 | [33] 0.418 | [34] 0.44 | [35] 0.762 | [36] 0.348 | [37] 0.451

Cc1cc(Sc2c([N+](=O)[O-])cc(C(F)(F)F)cc2[N+](=O)[O-])c(Cl)cc1Cl
inactive: locus YAR019C, strain CDC15, active compounds read low 0.995 | locus YBL105C, strain PKC1, active compounds read low 1 | locus YBR135W, strain CKS1, active compounds read low 0.995 | locus YBR136W, strain MEC1, active compounds read low 0.995 | locus YBR160W, strain CDC28, active compounds read low 0.991 | locus YDL017W, strain CDC7, active compounds read low 0.999 | locus YDL028C, strain MPS1, active compounds read low 0.99 | [3] 0.995 | locus YDL108W, strain KIN28, active compounds read low 0.995 | locus YDL132W, strain cdc53, active compounds read low 0.99 | locus YDL214C, strain PRR2, active compounds read low 0.98 | locus YDR052C, strain DBF4, active compounds read low 0.993 | locus YDR054C, strain cdc34, active compounds read low 0.99 | locus YDR226W, strain ADK1, active compounds read low 0.978 | locus YDR477W, strain SNF1, active compounds read low 0.959 | locus YER123W, strain YCK3, active compounds read low 0.97 | locus YER133W, strain GLC7, active compounds read low 0.998 | locus YFL009W, strain cdc4, active compounds read low 0.992 | locus YFL029C, strain CAK1, active compounds read low 1 | locus YFR003C, strain YPI1, active compounds read low 0.997 | locus YFR019W, strain FAB1, active compounds read low 0.964 | locus YFR028C, strain CDC14, active compounds read low 0.996 | locus YGR040W, strain KSS1, active compounds read low 0.964 | [7] 1.01 | locus YGR092W, strain DBF2, active compounds read low 0.982 | [9] 0.928 | [10] 0.861 | [11] 0.988 | locus YHR205W, strain SCH9, active compounds read low 0.911 | locus YIL147C, strain SLN1, active compounds read low 0.996 | [13] 0.964 | locus YJL128C, strain PBS2, active compounds read low 0.955 | locus YJL157C, strain FAR1, active compounds read low 0.926 | locus YJR016C, strain ILV3, active compounds read low 1 | locus YJR066W, strain TOR1 (second series), active compounds read low 0.949 | [15] 0.961 | locus YKL048C, strain ELM1, active compounds read low 0.987 | locus YKL067W, strain YNK1, active compounds read low 0.994 | locus YKL101W, strain HSL1, active compounds read low 0.995 | locus YKL193C, strain SDS22, active compounds read low 0.999 | [17] 1 | [21] 1.02 | locus YLR133W, strain CKI1, active compounds read low 0.96 | locus YLR403W, strain SFP1, active compounds read low 0.931 | locus YML070W, strain DAK1, active compounds read low 0.996 | locus YMR001C, strain CDC5, active compounds read low 1 | locus YMR205C, strain PFK2 (second series), active compounds read low 0.998 | locus YMR277W, strain FCP1, active compounds read low 0.995 | locus YNL006W, strain LST8, active compounds read low 1 | locus YNL020C, strain ARK1, active compounds read low 0.924 | locus YNL161W, strain CBK1, active compounds read low 0.977 | [27] 1.04 | [28] 0.991 | locus YNL222W, strain SSU72, active compounds read low 0.991 | locus YNL307C, strain MCK1 (second series), active compounds read low 0.974 | locus YOL078W, strain AVO1, active compounds read low 0.995 | locus YOL136C, strain PFK27, active compounds read low 0.926 | locus YOR061W, strain CKA2, active compounds read low 0.967 | [32] 1.05 | [33] 0.976 | locus YOR329C, strain SCD5, active compounds read low 0.994 | locus YPL031C, strain PHO85, active compounds read low 0.928 | locus YPL153C, strain RAD53, active compounds read low 0.965 | locus YPL204W, strain HRR25, active compounds read low 0.947 | locus YPL209C, strain IPL1, active compounds read low 0.999 | [36] 0.99 | locus YPR025C, strain CCL1, active compounds read low 0.997 | locus YPR106W, strain ISR1, active compounds read low 0.996 | locus YPR111W, strain DBF20, active compounds read low 0.974 | strain NNK1, active compounds read low 0.99 | strain TSCII, active compounds read low 1

O=[N+]([O-])c1cc(C(F)(F)F)ccc1Oc1cc(C(F)(F)F)cc(C(F)(F)F)c1
inactive: [1] 1.03 | [2] 1 | [3] 1.04 | [4] 0.982 | [5] 1.02 | [6] 1.03 | [8] 1.01 | [9] 1.03 | [12] 1.02 | [14] 0.996 | [16] 1.01 | [18] 1.02 | [19] 0.982 | [20] 1.01 | [22] 0.992 | [23] 1.12 | [24] 0.99 | locus YMR263W, strain SAP30, active compounds read low 0.993 | locus YMR307W, strain GAS1, active compounds read low 1.12 | [25] 0.97 | [26] 1.03 | [29] 1.01 | [30] 1 | [31] 1.05 | [34] 1.09 | [35] 1.07 | [37] 1.12

From PubChem BioAssay AID1159580 (chemical genetic matrix, 2015)
